Source: PubChem BioAssay (Tox21)
“And” between values parts separate entries of the source, which are not always exact repeats. Equal entries are not always repeated. Results filed as inconclusive are left out. Some structures have more than one record in an assay (separate samples or runs), and their calls can disagree. The source made the active and inactive calls. Unless noted, calls follow the shape of the dose curve; as a rule, active = well fitted curve in the direction sought with a large enough effect in the repeat runs; inconclusive = weak or mixed curves; inactive = no such curve, though single readings can be large; an effect the other way counts as inactive or inconclusive.

What was measured:
[1] = A CellTox Green Cytotoxicity Assay to monitor cytotoxicity in HEK293 cells - 32 hour (AID 1224881); also: nearly all actives have a fitted effect of over 40% in size; also: potency is read from the fitted curve at half-maximal effect
How it was run: (§1)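 Tox21 screen in HEK293: membrane-impermeant cyanine dye fluoresces on binding dead-cell DNA; compound pinned 5 h post-seeding, plates held at 37 C, signal read repeatedly through 40 h.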

[2] = A CellTox Green Cytotoxicity Assay to monitor cytotoxicity in HepG2 cells - 0 hour (AID 1224882); also: nearly all actives have a fitted effect of over 35% in size
How it was run: (§2)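 Measurements at 0, 8, 16, 24, 32 and 40 h of treatment captured CellTox Green fluorescence in HepG2 cells that had been co-plated with reagent and preincubated 5 h at 37 C/5% CO2.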

[3] = A CellTox Green Cytotoxicity Assay to monitor cytotoxicity in HepG2 cells - 32 hour (AID 1224883); also: nearly all actives have a fitted effect of over 50% in size; also: potency is read from the fitted curve at half-maximal effect
How it was run: as §2

[4] = A CellTox Green Cytotoxicity Assay to monitor cytotoxicity in HEK293 cells - 8 hour (AID 1224884); also: nearly all actives have a fitted effect of over 35% in size; also: potency is read from the fitted curve at half-maximal effect
How it was run: as §1

[5] = qHTS RealTime-Glo MT Cell Viability Assay in HepG2 cells - 16 hour (AID 1224885); also: nearly all actives have a fitted effect of over 50% in size; also: potency is read from the fitted curve at half-maximal effect
How it was run: (§3)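 Cells + NanoLuc/prosubstrate dispensed (600 cells/well) → 5 h at 37 C/5% CO2 → compounds in DMSO transferred → 40 h incubation at 37 C, luminescence read at 0, 8, 16, 24, 32, 40 h.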

[6] = qHTS RealTime-Glo MT Cell Viability Assay in HEK293 cells - 24 hour (AID 1224886); also: nearly all actives have a fitted effect of over 50% in size; also: potency is read from the fitted curve at half-maximal effect; as to activity change, negative = cytotoxicity: top concentration of the series differs between compounds
How it was run: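 Tox21 10K qHTS, HEK293, 600 cells/well, RealTime-Glo reagent co-dispensed with cells; 5 h preincubation, compound by pintool, 37 C, luminescence at 0–40 h.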

[7] = qHTS RealTime-Glo MT Cell Viability Assay in HEK293 cells - 8 hour (AID 1224887); also: nearly all actives have a fitted effect of over 50% in size; also: potency is read from the fitted curve at half-maximal effect; as to activity change, negative = cytotoxicity: top concentration of the series differs between compounds
How it was run: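 HEK293 + NanoLuc + prosubstrate, 600 cells/well; 5 h, 37 C/5% CO2; compound 23 nL in DMSO by pintool; 37 C; luminescence read at 0, 8, 16, 24, 32 and 40 h time points.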

[8] = A CellTox Green Cytotoxicity Assay to monitor cytotoxicity in HEK293 cells - 16 hour (AID 1224888); also: nearly all actives have a fitted effect of over 35% in size; also: potency is read from the fitted curve at half-maximal effect
How it was run: as §1

[9] = qHTS RealTime-Glo MT Cell Viability Assay in HepG2 cells - 0 hour (AID 1224889); also: nearly all actives have a fitted effect of over 50% in size
How it was run: as §3

[10] = A CellTox Green Cytotoxicity Assay to monitor cytotoxicity in HepG2 cells - 8 hour (AID 1224890); also: nearly all actives have a fitted effect of over 45% in size; also: potency is read from the fitted curve at half-maximal effect
How it was run: as §2

[11] = qHTS assay to identify small molecule antagonists of the estrogen receptor alpha (ER-alpha) signaling pathway using the BG1 cell line in the presence of 0.1 nM 17-beta-estradiol - cell viability counter screen (AID 1259241); also: nearly all actives have a fitted effect of over 40% in size
How it was run: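 VM7Luc4E2 cells (endogenous full-length ER-alpha, 4xERE-luciferase), cultured 5 days in charcoal-stripped serum, exposed to compounds with 0.1 nM 17beta-estradiol (final) for 22 hr at 37C. Viability read in same wells as live-cell protease fluorescence after 30 min.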

[12] = qHTS assay to identify small molecule antagonists of the androgen receptor (AR) signaling pathway using the MDA cell line in the presence of 0.5 nM R1881 - cell viability counter screen (AID 1259242); also: nearly all actives have a fitted effect of over 45% in size; also: potency is read from the fitted curve at half-maximal effect
How it was run: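 Concentration-response screen of compounds for toxicity in MDA-kb2 reporter cells: 16 hr at 37C with 0.5 nM R1881, endpoint live-cell protease fluorescence measured in the reporter wells.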

[13] = qHTS assay to identify small molecule phospholipidosis (PLD) inducers (AID 1259344; active = well fitted curve in the direction sought with a large enough effect; an effect the other way counts as inactive or inconclusive)
How it was run: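 Cells (HepG2, 900 per well) attach for 4 h, receive LipidTOX Red and compound together, incubate 24 h at 37 C, are fixed 30 min with paraformaldehyde/Hoechst, then imaged at one site per well.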

[14] = qHTS assay to identify small molecule HDAC inhibitors (AID 1259364);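 also: wild-type HCT-116 cells with endogenous class I/II HDAC activity; top concentration of the series differs between compounds; nearly all actives have a fitted effect of over 45% in size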
How it was run: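 Screening used wild-type human colon HCT-116 cells incubated overnight, dosed with compounds for 2 hours, and assayed with a homogeneous luminogenic HDAC I/II reagent for 30 minutes at room temperature.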

[15] = qHTS assay to identify small molecule HDAC inhibitors - cell viability counter screen (AID 1259365)
How it was run: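 Wild-type HCT-116 cells, 1,500/well, cultured overnight, then compound-treated 2 h at 37 C. Viability measured as ATP luminescence with CellTiter-Glo after 30 min at room temperature.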

[16] = qHTS assay to identify small molecule agonists of the sonic hedgehog signaling (Shh) pathway - cell viability counter screen (AID 1259366); also: nearly all actives have a fitted effect of over 50% in size; also: potency is read from the fitted curve at half-maximal effect
How it was run: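 NIH/3T3-derived Gli1-Luc reporter cells, 2,000 per well, received compound after 4 h and were treated about 23 h at 37C. Viability measured in the same wells by CellTiter-Fluor fluorescence after 1 h.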

[17] = qHTS assay to identify small molecule antagonists of the sonic hedgehog signaling (Shh) pathway - cell viability counter screen (AID 1259367); also: nearly all actives have a fitted effect of over 55% in size; also: potency is read from the fitted curve at half-maximal effect
How it was run: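 Cytotoxicity was assessed in parallel with Shh reporter activity by measuring live-cell protease fluorescence (CellTiter-Fluor) in NIH/3T3 cells stably carrying Gli1-Luc, treated with compound under conditioned medium stimulation for 23 hr plus 1 hr reagent incubation.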

[18] = qHTS assay to identify small molecule agonists of the sonic hedgehog signaling (Shh) pathway (AID 1259368; calls by dose curve;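 also: NIH/3T3-derived 3T3Gli1-Luc cells carrying a stable Gli1-driven firefly luciferase reporter; series mostly up to about 92 µM; nearly all actives have a fitted effect of over 15% in size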)
How it was run: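 Hedgehog pathway agonism scored by increased firefly luciferase luminescence in 3T3Gli1-Luc cells treated 24 hr at 37 C; detection used a 30 min room-temperature reagent incubation.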

[19] = molecular target: Estrogen receptor (Homo sapiens) (UniProt P03372); experiment: qHTS assay to identify small molecule antagonists of the estrogen receptor alpha (ER-alpha) signaling pathway using the BG1 cell line in the presence of 0.1 nM 17-beta-estradiol (AID 1259244); also: nearly all actives have a fitted effect of over 50% in size; also: potency is read from the fitted curve at half-maximal effect
How it was run: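 Compounds were tested against 0.1 nM (final) 17beta-estradiol in VM7Luc4E2 cells, which express full-length ER-alpha and an ERE-luciferase reporter; luminescence was recorded following 22 h exposure.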

[20] = molecular target: Androgen receptor (Homo sapiens) (UniProt P10275); experiment: qHTS assay to identify small molecule antagonists of the androgen receptor (AR) signaling pathway using the MDA cell line in the presence of 0.5 nM R1881 (AID 1259243); also: nearly all actives have a fitted effect of over 50% in size; also: potency is read from the fitted curve at half-maximal effect
How it was run: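 With R1881 held at 0.5 nM (final), compound effects on MMTV-luciferase expression in MDA-kb2 cells were scored by luminescence after a 16 hr, 37C incubation.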
% is scaled to controls: 0 for no effect and ±100 for the full control effect.

Chain of Androgen receptor (Homo sapiens) (P10275 whole entry, looked up): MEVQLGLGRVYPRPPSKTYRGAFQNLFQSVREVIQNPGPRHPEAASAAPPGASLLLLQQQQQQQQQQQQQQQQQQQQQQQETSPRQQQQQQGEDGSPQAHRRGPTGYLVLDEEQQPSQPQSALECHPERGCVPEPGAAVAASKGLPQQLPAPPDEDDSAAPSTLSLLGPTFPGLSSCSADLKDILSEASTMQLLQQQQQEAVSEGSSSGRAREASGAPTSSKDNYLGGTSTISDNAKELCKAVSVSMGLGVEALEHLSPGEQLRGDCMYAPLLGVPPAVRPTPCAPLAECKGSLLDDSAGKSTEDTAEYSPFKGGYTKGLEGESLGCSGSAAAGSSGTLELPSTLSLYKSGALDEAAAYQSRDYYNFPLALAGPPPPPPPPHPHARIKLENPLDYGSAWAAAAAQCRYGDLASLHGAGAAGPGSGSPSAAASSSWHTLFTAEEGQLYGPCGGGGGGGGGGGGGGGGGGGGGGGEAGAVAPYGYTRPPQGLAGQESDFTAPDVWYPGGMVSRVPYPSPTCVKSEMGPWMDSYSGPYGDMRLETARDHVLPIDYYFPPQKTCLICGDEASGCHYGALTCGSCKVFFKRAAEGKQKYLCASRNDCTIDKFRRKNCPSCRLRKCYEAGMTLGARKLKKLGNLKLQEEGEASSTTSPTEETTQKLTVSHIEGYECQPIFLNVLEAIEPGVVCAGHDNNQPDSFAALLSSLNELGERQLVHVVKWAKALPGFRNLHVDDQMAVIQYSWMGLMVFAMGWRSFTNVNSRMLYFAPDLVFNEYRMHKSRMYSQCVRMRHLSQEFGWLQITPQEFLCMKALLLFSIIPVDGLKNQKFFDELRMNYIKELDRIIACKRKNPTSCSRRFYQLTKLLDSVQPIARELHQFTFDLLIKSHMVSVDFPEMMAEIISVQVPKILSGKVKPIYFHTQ
Chain of Estrogen receptor (Homo sapiens) (P03372 whole entry, looked up): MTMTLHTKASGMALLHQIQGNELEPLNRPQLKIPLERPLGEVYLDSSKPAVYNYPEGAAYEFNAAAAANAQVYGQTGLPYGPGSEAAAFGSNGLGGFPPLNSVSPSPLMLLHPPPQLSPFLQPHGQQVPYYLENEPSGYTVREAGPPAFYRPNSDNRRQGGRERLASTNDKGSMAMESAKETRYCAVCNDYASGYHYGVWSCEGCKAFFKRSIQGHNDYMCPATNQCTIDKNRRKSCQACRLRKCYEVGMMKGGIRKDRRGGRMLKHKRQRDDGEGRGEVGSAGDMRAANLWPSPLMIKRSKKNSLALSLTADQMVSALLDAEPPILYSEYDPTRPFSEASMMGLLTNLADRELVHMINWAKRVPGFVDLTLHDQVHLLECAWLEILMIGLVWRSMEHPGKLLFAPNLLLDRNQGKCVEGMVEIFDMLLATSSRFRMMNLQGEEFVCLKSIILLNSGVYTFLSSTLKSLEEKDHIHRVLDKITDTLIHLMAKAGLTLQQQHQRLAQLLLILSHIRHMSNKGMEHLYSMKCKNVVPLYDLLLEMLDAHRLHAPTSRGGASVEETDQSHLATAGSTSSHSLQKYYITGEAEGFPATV

O=Cc1ccccc1
inactive: Potency [1] | Potency [2] | Potency [3] | Potency [4] | Potency [5] | Potency [6] | Potency [7] | Potency [8] | Potency [9] | Potency [10] | Potency [11] | Potency [12] | outcome [13] | Potency [14] | Potency [15] | Potency [16] | Potency [17] | Potency [18]

CNC(=O)Oc1cc(C)cc(C(C)C)c1
inactive: Potency [1] | Potency [2] | Potency [3] | Potency [4] | Potency [5] | Potency [6] | Potency [7] | Potency [8] | Potency [9] | Potency [10] | Potency [12] | Potency [19] | Potency [14] | Potency [15] | Potency [16] | Potency [17] | Potency [18]

COc1nc(C)nc(NC(=O)NS(=O)(=O)c2ccccc2Cl)n1
inactive: Potency [1] | Potency [2] | Potency [3] | Potency [4] | Potency [5] | Potency [6] | Potency [7] | Potency [8] | Potency [10] | Potency [11] | Potency [12] | Potency [19] | Potency [14] | Potency [15] | Potency [16] | Potency [17] | Potency [18]

COc1ccc2c(c1OC)C(=O)O[C@@H]2[C@H]1c2cc3c(cc2CCN1C)OCO3
active: Potency [17] 3.03 µM
inactive: Potency [1] | Potency [2] | Potency [3] | Potency [4] | Potency [5] | Potency [6] | Potency [7] | Potency [8] | Potency [9] | Potency [10] | Potency [12] | Potency [20] | Potency [14] | Potency [15] | Potency [18]

CCn1cc[n+](C)c1 (tested in a mixture with another compound)
inactive: Potency [1] | Potency [2] | Potency [3] | Potency [4] | Potency [5] | Potency [6] | Potency [7] | Potency [8] | Potency [9] | Potency [10] | Potency [12] | Potency [14] | Potency [15] | Potency [16] | Potency [17] | Potency [18]

COP(=S)(NC(C)C)Oc1ccc(C)cc1[N+](=O)[O-] (stereo not drawn)
inactive: Potency [1] | Potency [2] | Potency [3] | Potency [4] | Potency [5] | Potency [6] | Potency [7] | Potency [8] | Potency [9] | Potency [10] | Potency [12] | Potency [14] | Potency [15] | Potency [16] | Potency [17] | Potency [18]
active: Potency [19] 17.2 µM

N#Cc1ccc(N(CC(N)=O)CC(F)(F)F)cc1C(F)(F)F
inactive: Potency [1] | Potency [2] | Potency [3] | Potency [4] | Potency [5] | Potency [6] | Potency [7] | Potency [8] | Potency [9] | Potency [10] | Potency [12] | Potency [19] | Potency [14] | Potency [15] | Potency [16] | Potency [17] | Potency [18]

C=CC(=C)C
inactive: Potency [1] | Potency [2] | Potency [3] | Potency [4] | Potency [5] | Potency [6] | Potency [7] | Potency [8] | Potency [9] | Potency [10] | Potency [12] | Potency [19] | Potency [14] | Potency [15] | Potency [16] | Potency [17] | Potency [18]

CC[N+]1(CC)CCC(OC(=O)C(O)(c2ccccc2)c2ccccc2)C1 (stereo not drawn)
inactive: Potency [1] | Potency [2] | Potency [3] | Potency [4] | Potency [5] | Potency [6] | Potency [7] | Potency [8] | Potency [10] | Potency [11] | Potency [12] | Potency [19] | Potency [14] | Potency [15] | Potency [16] | Potency [17] | Potency [18]

CN(C)C(=S)SSC(=S)N(C)C
active: Potency [1] 4.83 µM and 1.23 µM and 213 nM | Potency [3] 309 nM and 134 nM | Potency [5] 48.3 µM and 1.74 µM and 2.68 µM | Potency [6] 272 nM and 195 nM and 21.3 µM | Potency [7] 43 µM and 27.5 µM | Potency [8] 43 µM and 38.9 µM | Potency [12] 214 nM and 217 nM | Potency [20] 107 nM and 172 nM and 188 nM | Potency [19] 191 nM and 273 nM and 237 nM | Potency [16] 427 nM and 545 nM and 422 nM | Potency [17] 191 nM and 611 nM and 1.19 µM
49 µM (active) and inactive: Potency [4]
inactive: Potency [2] | Potency [9] | outcome [13] | Potency [14] | Potency [15] | Potency [18]

Clc1c(Cl)c(Cl)c(Cl)c(Cl)c1Cl
inactive: cytotoxicity increase [1] -13.5% [at 6.97 µM] | cytotoxicity [2] 1.34% [at 6.97 µM] | cytotoxicity increase [3] -1.01% [at 6.97 µM] | cytotoxicity increase [4] -13.2% [at 6.97 µM] | activity change, negative = cytotoxic [5] -0.903% [at 6.97 µM] | activity change, negative = cytotoxicity [6] 2.9% [at 6.97 µM] | activity change, negative = cytotoxicity [7] 4.5% [at 6.97 µM] | activity change [8] -13.4% [at 6.97 µM, stronger effect = higher value] | activity change, negative = cytotoxicity [9] 6.05% [at 6.97 µM] | cytotoxicity increase [10] 1.99% [at 6.97 µM] | activity change, negative = cytotoxicity [11] 2.59% [at 8.39 µM] | viability change, negative = cytotoxic [12] 0.413% [at 8.39 µM] | activity change, negative = inhibition [14] 1.74% [at 8.39 µM] | activity change, negative = cytotoxicity [15] 0.165% [at 8.39 µM] | viability change, negative = cytotoxic [16] 1.7% [at 8.39 µM] | viability change, negative = cytotoxic [17] 2.78% [at 8.39 µM] | activity change [18] -0.252% [at 8.39 µM, stronger effect = higher value]

[F][Sn]([c]1ccccc1)([c]1ccccc1)[c]1ccccc1
inactive: Potency [2] | Potency [9] | Potency [15] | Potency [18]
active: Potency [1] 1.74 µM | Potency [3] 1.95 µM | Potency [4] 5.49 µM | Potency [5] 871 nM | Potency [6] 490 nM | Potency [7] 1.74 µM | Potency [8] 6.16 µM | Potency [10] 2.45 µM | Potency [12] 2.17 µM | Potency [19] 2.73 µM | Potency [16] 96.9 nM | Potency [17] 0.154 µM

CC(Cc1ccc2c(c1)OCO2)NO (stereo not drawn)
inactive: Potency [1] | Potency [2] | Potency [3] | Potency [4] | Potency [5] | Potency [6] | Potency [8] | Potency [9] | Potency [10] | Potency [11] | Potency [12] | Potency [19] | outcome [13] | Potency [14] | Potency [15] | Potency [16] | Potency [17] | Potency [18]

CC(C)=CC1C(C(=O)OC(C#N)c2cccc(Oc3ccccc3)c2)C1(C)C (stereo not drawn)
inactive: Potency [1] | Potency [2] | Potency [3] | Potency [4] | Potency [5] | Potency [6] | Potency [7] | Potency [9] | Potency [10] | Potency [11] | Potency [12] | Potency [20] | Potency [14] | Potency [15] | Potency [16] | Potency [17] | Potency [18]
